A short description of experiment [1]: qHTS assay to identify aromatase inhibitors - cell viability counter screen (AID 743084;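 also: cells stimulated with testosterone during compound exposure; nearly all actives have a fitted effect of over 55% in size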). (qHTS replaces the single test concentration by a dilution series.)
The target of experiment [2] is Aryl hydrocarbon receptor (Homo sapiens) (UniProt P35869). Kind of experiment: qHTS assay to identify small molecule that activate the aryl hydrocarbon receptor (AhR) signaling pathway (AID 743085).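 Also: HG2L7.5c1 human HepG2 liver cells with stably integrated DRE-driven firefly reporter; series mostly up to about 70 µM; nearly all actives have a fitted effect of over 15% in size.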 An outline of the steps: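 HepG2 cells stably carrying a 20-DRE firefly luciferase reporter (HG2L7.5c1) treated with compound for 24 hr at 37C. Luciferase read by ONE-Glo luminescence, with CellTiter-Fluor viability read first.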

A short description of experiment [3]: qHTS assay to identify small molecule that activate the aryl hydrocarbon receptor (AhR) signaling pathway - cell viability counter screen (AID 743086). Also: series mostly up to about 70 µM; nearly all actives have a fitted effect of over 45% in size. An outline of the steps:
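HepG2-AhR-luc (HG2L7.5c1) cells, 4000/well, were preincubated 5 h at 37C, exposed to compound in qHTS format for 24 hr at 37C, then given CellTiter-Fluor for 30 min; viability was read as fluorescence in the reporter wells.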

Experiment [4] addresses Peroxisome proliferator-activated receptor gamma (Homo sapiens) (UniProt P37231). Kind of experiment: qHTS assay to identify small molecule agonists of the peroxisome proliferator-activated receptor gamma (PPARg) signaling pathway (AID 743094; active = well fitted activation curve with a large enough effect in the signal ratio in the repeat runs, not every such curve was filed as active; the % refers to the signal ratio). An outline of the steps: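 Cells from the PPARg UAS-bla HEK293H line are plated and incubated 5 h at 37C. Compounds in DMSO are pinned in and left 17 h at 37C. LiveBLAzer B/G substrate is then added for 1 h at room temperature before fluorescence is measured.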

For experiment [5] the target is unchanged. Kind of experiment: qHTS assay to identify small molecule antagonists of the peroxisome proliferator-activated receptor gamma (PPARg) signaling pathway (AID 743191; calls by dose curve; also: series mostly up to about 63 µM; nearly all actives have a fitted effect of over 30% in size). The gist of the method: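 GeneBLAzer PPARg UAS-bla HEK293H cells carrying a UAS-driven beta-lactamase reporter were plated at 3000 cells/well, preincubated 5 h at 37C, then given compound for 17 h at 37C; LiveBLAzer B/G FRET substrate was read after 1 h at room temperature.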

Experiment [6] is described as follows: qHTS assay for small molecule agonists of the antioxidant response element (ARE) signaling pathway (AID 743202; active = well fitted activation curve with a large enough effect in the signal ratio in the repeat runs, not every such curve was filed as active; the % refers to the signal ratio; also: potency is read from the fitted curve at half-maximal effect). The gist of the method: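 Steps: seed ARE-bla HepG2 cells (2,000/well); incubate 5 h at 37 C; add compounds by pin tool; incubate 16 h at 37 C; add FRET substrate; read fluorescence after 2 h at RT.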
The nature of experiment [7]: qHTS assay for small molecule agonists of the antioxidant response element (ARE) signaling pathway - cell viability counter screen (AID 743203; calls by dose curve; also: nearly all actives have a fitted effect of over 55% in size). The gist of the method: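 Cytotoxicity was tested in parallel with the ARE reporter screen. ARE-bla HepG2 cells were exposed to compounds for 16 hrs, and viability was taken from CellTiter-Glo luminescence.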
A short description of experiment [8]: qHTS assay for small molecule activators of the heat shock response signaling pathway - cell viability counter screen (AID 743209). Also: nearly all actives have a fitted effect of over 50% in size. The gist of the method: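 Cytotoxicity counter screen run in parallel with the HSE beta-lactamase reporter, using the same wells. HeLa HSE-bla cells received compound for 5 h at 37 C; ATP-based CellTiter-Glo luminescence was measured after 30 min at room temperature.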

Experiment [9] is described as follows: qHTS assay for small molecule activators of the heat shock response signaling pathway (AID 743210; active = well fitted activation curve with a large enough effect in the signal ratio in the repeat runs, with a control signal flat, not every such curve was filed as active; the % refers to the signal ratio;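 also: HeLa cells with beta-lactamase reporter driven by heat shock elements; series mostly up to about 63 µM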). The gist of the method: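 Activation of heat shock element-controlled beta-lactamase expression is measured in HeLa cells by LiveBLAzer FRET fluorescence, with compound exposure lasting 5 h at 37 C and substrate loading 2.5 h at room temperature.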
Experiment [10] can be described thus: qHTS assay to identify small molecule agonists of the peroxisome proliferator-activated receptor delta (PPARd) signaling pathway - cell viability counter screen (AID 743211). Also: nearly all actives have a fitted effect of over 55% in size. Also: potency is read from the fitted curve at half-maximal effect. The gist of the method:
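PPARd-bla HEK293H cells (3000/well) were pre-incubated 5 h at 37 C, then exposed to compound for 17 h at 37 C. After 2 h with LiveBLAzer substrate, CellTiter-Glo was added to the same wells; luminescence read after 30 min at room temperature.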

The target of experiment [11] is Peroxisome proliferator-activated receptor delta (Homo sapiens) (UniProt Q03181). Nature of the experiment: qHTS assay to identify small molecule agonists of the peroxisome proliferator-activated receptor delta (PPARd) signaling pathway (AID 743212; calls by dose curve). The gist of the method:
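Cells expressing a UAS-driven beta-lactamase reporter (PPARd-bla HEK293H) were given test compounds after a 5 h settle and kept at 37 C. Reporter activity was then measured as FRET fluorescence using LiveBLAzer B/G substrate.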

Experiment [12] is described as follows: qHTS assay to identify small molecule antagonists of the peroxisome proliferator-activated receptor delta (PPARd) signaling pathway - cell viability counter screen (AID 743213). Also: nearly all actives have a fitted effect of over 50% in size. The gist of the method: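 Cytotoxicity counter screen: CellTiter-Glo luminescence read 30 min after addition, in the same wells as the reporter assay. There, PPARd UAS-bla HEK293H cells (3000/well) were treated 17 h at 37 C with compound and 300 nM L165041.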

The target in experiment [13] is Peroxisome proliferator-activated receptor delta (Homo sapiens) (UniProt Q03181). Nature of the experiment: qHTS assay to identify small molecule antagonists of the peroxisome proliferator-activated receptor delta (PPARd) signaling pathway (AID 743215; active = well fitted inhibition curve with a large enough effect in the signal ratio in the repeat runs, not every such curve was filed as active; the % refers to the signal ratio;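 also: cells stimulated with agonist L165041 at 300 nM final during compound exposure; series mostly up to about 62 µM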). The gist of the method: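 Cells: HEK293H with a UAS-driven beta-lactamase reporter responsive to PPARd. Compounds were co-added with L165041 (300 nM, final) and incubated 17 h at 37 C before a 2 h room-temperature FRET substrate step and fluorescence reading.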

Experiment [14] addresses Bile acid receptor (Homo sapiens) (UniProt Q96RI1). Nature of the experiment: qHTS assay to identify small molecule antagonists of the farnesoid-X-receptor (FXR) signaling pathway (AID 743217; active = well fitted inhibition curve with a large enough effect in the signal ratio in the repeat runs, not every such curve was filed as active; the % refers to the signal ratio). The gist of the method:
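Cells carrying a UAS-driven beta-lactamase reporter (GeneBLAzer FXR-UAS-bla HEK 293T) were plated and rested 5 h at 37 °C. Compounds in DMSO were added alongside chenodeoxycholic acid agonist at 50 uM final and left 16 h at 37 °C before FRET substrate readout.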

For experiment [15] the target is unchanged. Nature of the experiment: qHTS assay to identify small molecule agonists of the farnesoid-X-receptor (FXR) signaling pathway (AID 743220; active = well fitted activation curve with a large enough effect in the signal ratio in the repeat runs, not every such curve was filed as active; the % refers to the signal ratio). An outline of the steps: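 FXR-UAS-bla HEK 293T cells carrying a UAS-driven beta-lactamase reporter were plated for 5 h at 37C/5% CO2, then exposed to DMSO-dissolved Tox21 10K compounds for 16 h at 37C. A LiveBLAzer B/G FRET substrate was loaded for 2 h at room temperature before fluorescence reading.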

Experiment [16] is described as follows: qHTS assay to identify small molecule antagonists of the farnesoid-X-receptor (FXR) signaling pathway - cell viability counter screen (AID 743221; active = well fitted cell-killing curve with a large enough effect in the repeat runs, not every such curve was filed as active; also: nearly all actives have a fitted effect of over 50% in size). The gist of the method: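 GeneBLAzer FXR-UAS-bla HEK 293T cells, compound plus chenodeoxycholic acid (50 uM final), 16 h at 37 C. CellTiter-Glo added to the same wells after the beta-lactamase read; luminescence read after 30 min at room temperature as viability.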

The target in experiment [17] is Vitamin D3 receptor (Homo sapiens) (UniProt P11473). Nature of the experiment: qHTS assay to identify small molecule agonists of the vitamin D receptor (VDR) signaling pathway (AID 743222; calls by dose curve). An outline of the steps:
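Cells carrying a VDR-driven beta-lactamase reporter are seeded at 2,000 per well and rested 4 h. Compounds in DMSO are added for 16 h at 37C, and FRET substrate fluorescence is measured after 2 h at room temperature.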

Experiment [18] shares this target. Nature of the experiment: qHTS assay to identify small molecule antagonists of the vitamin D receptor (VDR) signaling pathway (AID 743223; active = well fitted inhibition curve with a large enough effect in the signal ratio in the repeat runs, not every such curve was filed as active; the % refers to the signal ratio). An outline of the steps:
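VDR-bla cells were treated with compound plus 3 nM final 1alpha,25-dihydroxyvitamin D3 for 16 h at 37C. Beta-lactamase reporter read by B/G FRET substrate fluorescence after 2 h at room temperature. qHTS format.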

The nature of experiment [19]: qHTS assay to identify small molecule agonists of the farnesoid-X-receptor (FXR) signaling pathway - cell viability counter screen (AID 743218). Also: nearly all actives have a fitted effect of over 45% in size. The gist of the method:
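Cells were seeded, left 5 h at 37 C and 5% CO2, then dosed with compound in DMSO for 16 h. After the beta-lactamase FRET read, CellTiter-Glo was added and luminescence measured 30 min later.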

The nature of experiment [20]: qHTS assay to identify small molecule antagonists of the peroxisome proliferator-activated receptor gamma (PPARg) signaling pathway - cell viability counter screen (AID 743194). Also: nearly all actives have a fitted effect of over 55% in size. An outline of the steps: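 PPARg-UAS-bla HEK293H cells were plated, rested 5 h at 37 C, then treated with compounds plus rosiglitazone (50 nM final) for 17 h at 37 C; viability was then read by CellTiter-Glo luminescence after 30 min at room temperature.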

Results filed as inconclusive are left out. Activity calls are given as the source filed them. Unless noted, calls follow the shape of the dose curve; as a rule, active = well fitted curve in the direction sought with a large enough effect in the repeat runs; inconclusive = weak or mixed curves; inactive = no such curve, though single readings can be large; an effect the other way counts as inactive or inconclusive.

Chain of Aryl hydrocarbon receptor (Homo sapiens) (P35869 whole entry, looked up): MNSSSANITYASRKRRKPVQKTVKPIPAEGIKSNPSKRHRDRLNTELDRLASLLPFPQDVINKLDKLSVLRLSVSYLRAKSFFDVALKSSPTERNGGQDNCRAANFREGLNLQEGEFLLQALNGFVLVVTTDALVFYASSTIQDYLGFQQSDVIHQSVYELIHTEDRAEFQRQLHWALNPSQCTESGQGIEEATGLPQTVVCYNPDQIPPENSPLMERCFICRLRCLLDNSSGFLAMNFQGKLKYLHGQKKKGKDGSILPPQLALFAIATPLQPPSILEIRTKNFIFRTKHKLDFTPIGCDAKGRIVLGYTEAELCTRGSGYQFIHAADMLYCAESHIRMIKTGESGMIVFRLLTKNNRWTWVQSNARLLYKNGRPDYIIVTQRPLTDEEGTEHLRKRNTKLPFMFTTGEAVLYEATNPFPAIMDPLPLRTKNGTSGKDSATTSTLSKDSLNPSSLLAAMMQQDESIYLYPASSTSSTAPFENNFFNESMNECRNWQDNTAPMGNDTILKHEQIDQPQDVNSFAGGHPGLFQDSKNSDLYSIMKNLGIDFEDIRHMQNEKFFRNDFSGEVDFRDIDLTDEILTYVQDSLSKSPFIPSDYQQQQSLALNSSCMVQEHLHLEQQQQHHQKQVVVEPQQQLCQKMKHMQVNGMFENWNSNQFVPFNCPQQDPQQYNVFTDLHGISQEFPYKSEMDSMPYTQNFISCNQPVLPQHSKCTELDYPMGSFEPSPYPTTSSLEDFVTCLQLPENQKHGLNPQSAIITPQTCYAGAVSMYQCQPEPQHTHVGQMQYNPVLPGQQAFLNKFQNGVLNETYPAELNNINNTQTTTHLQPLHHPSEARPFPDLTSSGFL
Chain of Peroxisome proliferator-activated receptor gamma (Homo sapiens) (P37231 whole entry, looked up): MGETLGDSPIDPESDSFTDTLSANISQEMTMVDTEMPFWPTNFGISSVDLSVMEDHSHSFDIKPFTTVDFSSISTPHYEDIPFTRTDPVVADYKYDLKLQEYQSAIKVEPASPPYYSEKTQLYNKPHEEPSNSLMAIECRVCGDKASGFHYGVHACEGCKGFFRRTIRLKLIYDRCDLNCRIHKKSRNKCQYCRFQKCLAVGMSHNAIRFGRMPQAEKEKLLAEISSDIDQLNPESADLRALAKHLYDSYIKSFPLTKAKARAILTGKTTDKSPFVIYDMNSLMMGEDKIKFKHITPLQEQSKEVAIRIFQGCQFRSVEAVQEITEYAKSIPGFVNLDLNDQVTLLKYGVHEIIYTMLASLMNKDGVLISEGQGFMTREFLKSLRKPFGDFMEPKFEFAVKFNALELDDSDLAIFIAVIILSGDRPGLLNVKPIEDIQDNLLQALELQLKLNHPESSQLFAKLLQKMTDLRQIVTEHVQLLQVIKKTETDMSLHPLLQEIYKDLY
Chain of Peroxisome proliferator-activated receptor delta (Homo sapiens) (Q03181 whole entry, looked up): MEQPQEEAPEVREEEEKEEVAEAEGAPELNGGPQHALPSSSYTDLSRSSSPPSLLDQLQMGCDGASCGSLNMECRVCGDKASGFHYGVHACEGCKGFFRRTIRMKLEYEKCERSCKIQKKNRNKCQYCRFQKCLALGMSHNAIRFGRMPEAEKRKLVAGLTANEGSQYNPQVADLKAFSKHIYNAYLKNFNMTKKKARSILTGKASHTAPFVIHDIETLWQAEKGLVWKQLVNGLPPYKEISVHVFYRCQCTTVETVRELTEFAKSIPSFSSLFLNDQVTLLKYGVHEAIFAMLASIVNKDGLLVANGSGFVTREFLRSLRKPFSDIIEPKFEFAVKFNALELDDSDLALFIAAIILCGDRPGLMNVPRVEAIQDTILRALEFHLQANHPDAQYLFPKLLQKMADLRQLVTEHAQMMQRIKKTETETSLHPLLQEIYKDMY
Chain of Vitamin D3 receptor (Homo sapiens) (P11473 whole entry, looked up): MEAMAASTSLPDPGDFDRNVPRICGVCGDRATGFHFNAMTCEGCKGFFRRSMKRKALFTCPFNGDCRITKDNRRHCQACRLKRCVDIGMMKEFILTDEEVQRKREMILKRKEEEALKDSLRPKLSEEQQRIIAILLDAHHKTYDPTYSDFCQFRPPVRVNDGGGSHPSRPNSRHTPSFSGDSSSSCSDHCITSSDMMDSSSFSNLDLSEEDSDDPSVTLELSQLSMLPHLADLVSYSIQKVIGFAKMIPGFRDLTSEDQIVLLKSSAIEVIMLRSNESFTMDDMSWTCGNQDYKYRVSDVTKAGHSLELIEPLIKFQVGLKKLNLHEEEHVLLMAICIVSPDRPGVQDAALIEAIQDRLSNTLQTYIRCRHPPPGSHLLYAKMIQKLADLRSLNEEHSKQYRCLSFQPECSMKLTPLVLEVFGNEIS
Chain of Bile acid receptor (Homo sapiens) (Q96RI1 whole entry, looked up): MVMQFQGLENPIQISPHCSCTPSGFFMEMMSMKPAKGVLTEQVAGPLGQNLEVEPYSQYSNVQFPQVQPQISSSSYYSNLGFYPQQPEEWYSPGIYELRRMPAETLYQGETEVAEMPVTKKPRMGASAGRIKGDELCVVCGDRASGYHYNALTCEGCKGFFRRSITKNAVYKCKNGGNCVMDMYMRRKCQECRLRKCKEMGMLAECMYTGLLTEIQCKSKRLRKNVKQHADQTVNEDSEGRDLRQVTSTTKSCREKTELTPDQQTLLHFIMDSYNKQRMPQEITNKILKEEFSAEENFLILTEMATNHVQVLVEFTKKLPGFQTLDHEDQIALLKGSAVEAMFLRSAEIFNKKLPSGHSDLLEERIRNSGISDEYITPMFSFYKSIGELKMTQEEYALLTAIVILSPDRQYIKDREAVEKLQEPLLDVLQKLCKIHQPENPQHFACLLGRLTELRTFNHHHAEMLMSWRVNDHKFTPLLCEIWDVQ

With `CC(=O)c1cccc([N+](=O)[O-])c1`, the Potency entry in experiment [1], in [2], in [3], in experiment [4], in [5] and in experiment [6] was “inactive” throughout. Further, the Potency entry in [7], in experiment [8], in [9], in experiment [10], in [11] and in [12] was “inactive” throughout. Further, the Potency result in [13], in experiment [14], in experiment [15], in experiment [16] and in experiment [17] was “inactive” each time. In [18], the result was inactive.

In the case of `COCC(C)OC(C)=O` (centres undefined), the Potency result in experiment [1], in experiment [2], in experiment [3], in experiment [4], in experiment [5] and in experiment [7] was “inactive” each time. The Potency result in [8], in experiment [9], in experiment [10], in experiment [11], in experiment [12] and in [13] was “inactive” throughout. The Potency result in [14], in experiment [19], in [15], in experiment [16] and in experiment [17] was “inactive” in each case.

For `OC(C#CCN1CCCC1)(c1ccccc1)c1ccccc1`, the Potency result in [1], in experiment [2], in experiment [3], in experiment [4], in [5] and in experiment [6] was “inactive” in each case. Further, the Potency entry in experiment [7], in [8], in experiment [9], in experiment [11], in [12] and in [13] was “inactive” each time. The Potency entry in [14], in experiment [16] and in [17] was “inactive” throughout.

Regarding `S=C([S-])NCCNC(=S)[S-].[Mn+2]`, the Potency entry in [1], in experiment [2], in experiment [3], in experiment [4], in experiment [5] and in [7] was “inactive” in each case. For the same molecule, the Potency entry in [8], in [12], in experiment [16] and in [17] was “inactive” in each case. In experiment [6], the Potency was 6.86 µM (active).

As for `CCOc1ccc(N)c([N+](=O)[O-])c1`, the Potency result in experiment [1], in experiment [2], in experiment [3], in experiment [4], in experiment [5] and in experiment [7] was “inactive” throughout. Also, the Potency result in experiment [8], in experiment [9], in experiment [10], in experiment [11], in experiment [12] and in experiment [13] was “inactive” each time. Further, the Potency entry in experiment [16] and in experiment [17] was “inactive” in each case. For the same molecule, the call in [18] was inactive.

For `CC(C)(CO)[N+](=O)[O-]`, the Potency result in experiment [1], in experiment [2], in experiment [3], in experiment [4], in experiment [5] and in [6] was “inactive” each time. The Potency entry in experiment [7], in experiment [8], in experiment [9], in experiment [12], in experiment [19] and in experiment [16] was “inactive” each time. Further, the Potency entry in [17] was “inactive”.

In the case of `COC(C)OC`, the Potency result in experiment [1], in [2], in [3], in experiment [4], in experiment [5] and in [6] was “inactive” in each case. Moreover, the Potency result in experiment [7], in experiment [8], in experiment [9], in [10], in experiment [11] and in experiment [12] was “inactive” throughout. Besides, the Potency entry in experiment [13], in experiment [19], in experiment [16] and in experiment [17] was “inactive” in each case.

As for `COc1cc(Cl)ccc1Oc1ccc(Cl)cc1Cl`, the Potency result in experiment [1], in experiment [2], in [3], in [4], in experiment [20] and in [6] was “inactive” throughout. Besides, the Potency result in experiment [7], in [8], in experiment [9], in experiment [11], in experiment [12] and in experiment [13] was “inactive” throughout. Besides, the Potency result in [14], in experiment [19], in experiment [15], in experiment [16] and in [17] was “inactive” each time. Also, the Potency in experiment [10] was 47.6 µM (active). For the same molecule, the outcome in experiment [18] was inactive.

For the origin of these results see PubChem BioAssay (Tox21).
